Key:
Experiment in all cases: DAPPL (digital affinity profiling via proximity ligation, sequencing); 10 mM Tris-HCl pH 7.5, 50 mM NaCl, 1 mM DTT, 4% glycerol, room temperature, 30 min; GST-TFs on glutathione beads, 16-mer random dsDNA library, 0.1% formaldehyde crosslink after washing; high values mean tight binding
Details in all cases: protein: recombinant; tags: N-terminal GST; dsDNA, one strand shown
[1] = target: T1, ELK4 (Homo sapiens, UniProt P28324-2 1-405)
T1 sequence: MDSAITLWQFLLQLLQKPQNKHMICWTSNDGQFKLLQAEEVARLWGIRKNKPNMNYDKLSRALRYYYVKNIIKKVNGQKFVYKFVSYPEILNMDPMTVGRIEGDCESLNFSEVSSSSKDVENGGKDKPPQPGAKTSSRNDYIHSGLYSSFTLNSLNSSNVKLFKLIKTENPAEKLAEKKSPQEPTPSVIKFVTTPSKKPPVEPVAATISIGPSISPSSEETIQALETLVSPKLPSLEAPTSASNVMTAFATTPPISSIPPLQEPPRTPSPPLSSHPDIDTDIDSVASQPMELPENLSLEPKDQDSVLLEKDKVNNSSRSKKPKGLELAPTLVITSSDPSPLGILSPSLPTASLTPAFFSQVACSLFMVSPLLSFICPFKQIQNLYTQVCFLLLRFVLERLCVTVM
Procedure, shortened: (§1)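 Yeast served to express human transcription factors as GST fusions, which were then captured on glutathione beads and labelled with DNA barcodes. Pooled with a tag-only sample, they were incubated with 200 nmole of a 16-mer random double-stranded DNA library for 30 min at room temperature in Tris/NaCl/DTT/glycerol buffer, washed, crosslinked with 0.1% formaldehyde, ligated by proximity, amplified by PCR and sequenced. Dividing each hexamer's read frequency for a factor by its frequency for the tag-only sample gives the binding signal.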

[2] = target: T2, ETV2 (Homo sapiens, UniProt O00321 1-342)
T2 sequence: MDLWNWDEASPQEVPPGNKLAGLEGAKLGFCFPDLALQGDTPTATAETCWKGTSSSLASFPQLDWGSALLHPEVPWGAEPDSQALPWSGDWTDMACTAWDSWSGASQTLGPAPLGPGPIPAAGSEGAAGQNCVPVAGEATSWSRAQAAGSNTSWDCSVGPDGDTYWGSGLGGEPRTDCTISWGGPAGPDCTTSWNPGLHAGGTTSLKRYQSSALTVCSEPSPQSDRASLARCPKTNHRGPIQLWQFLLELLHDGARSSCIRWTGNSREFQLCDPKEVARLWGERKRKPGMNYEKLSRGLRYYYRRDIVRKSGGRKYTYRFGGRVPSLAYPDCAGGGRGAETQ
Procedure, shortened: as §1

[3] = target: T3, ELF3 (Homo sapiens, UniProt P78545 1-371)
T3 sequence: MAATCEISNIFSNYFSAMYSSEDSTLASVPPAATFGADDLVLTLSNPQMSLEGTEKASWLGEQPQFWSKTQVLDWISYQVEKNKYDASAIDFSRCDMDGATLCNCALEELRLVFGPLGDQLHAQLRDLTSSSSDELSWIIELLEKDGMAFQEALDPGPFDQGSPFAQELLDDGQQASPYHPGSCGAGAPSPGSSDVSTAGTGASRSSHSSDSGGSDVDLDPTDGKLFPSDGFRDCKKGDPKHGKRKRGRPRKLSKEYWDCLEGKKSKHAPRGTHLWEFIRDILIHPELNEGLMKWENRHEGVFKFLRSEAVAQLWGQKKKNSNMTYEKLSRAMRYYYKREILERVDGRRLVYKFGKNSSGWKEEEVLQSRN
Procedure, shortened: as §1

[4] = target: ETV1 (Homo sapiens, UniProt P50549 1-477)
Procedure, shortened: as §1

[5] = target: T4, ERF (Homo sapiens, UniProt P50548 1-548)
T4 sequence: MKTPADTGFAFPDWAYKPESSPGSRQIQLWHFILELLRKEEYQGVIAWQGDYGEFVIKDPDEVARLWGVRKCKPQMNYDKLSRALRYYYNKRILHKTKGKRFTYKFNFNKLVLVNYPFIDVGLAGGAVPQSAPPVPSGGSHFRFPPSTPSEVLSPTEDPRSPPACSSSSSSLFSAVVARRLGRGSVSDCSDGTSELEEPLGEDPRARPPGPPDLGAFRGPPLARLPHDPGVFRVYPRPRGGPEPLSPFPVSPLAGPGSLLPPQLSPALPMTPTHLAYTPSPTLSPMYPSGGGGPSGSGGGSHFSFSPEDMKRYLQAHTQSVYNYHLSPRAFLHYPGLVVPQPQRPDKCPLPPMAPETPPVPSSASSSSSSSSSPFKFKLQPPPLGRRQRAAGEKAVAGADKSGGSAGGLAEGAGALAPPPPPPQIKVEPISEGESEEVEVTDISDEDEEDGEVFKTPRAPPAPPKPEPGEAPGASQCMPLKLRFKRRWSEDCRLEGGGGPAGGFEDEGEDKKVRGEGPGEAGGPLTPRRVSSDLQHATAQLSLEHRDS
Procedure, shortened: as §1

[6] = target: T5, ETV3L (Homo sapiens, UniProt Q6ZN32 1-361)
T5 sequence: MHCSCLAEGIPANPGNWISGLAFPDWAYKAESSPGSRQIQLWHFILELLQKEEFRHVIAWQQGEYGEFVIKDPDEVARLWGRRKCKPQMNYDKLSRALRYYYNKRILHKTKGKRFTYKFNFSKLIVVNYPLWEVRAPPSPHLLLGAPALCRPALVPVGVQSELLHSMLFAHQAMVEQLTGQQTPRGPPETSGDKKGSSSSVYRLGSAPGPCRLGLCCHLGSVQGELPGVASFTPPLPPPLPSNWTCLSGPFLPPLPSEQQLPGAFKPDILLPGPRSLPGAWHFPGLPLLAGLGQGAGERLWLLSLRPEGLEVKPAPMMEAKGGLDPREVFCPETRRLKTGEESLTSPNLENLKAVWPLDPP
Procedure, shortened: as §1

[7] = target: T6, ETS2 (Homo sapiens, UniProt P15036 1-469)
T6 sequence: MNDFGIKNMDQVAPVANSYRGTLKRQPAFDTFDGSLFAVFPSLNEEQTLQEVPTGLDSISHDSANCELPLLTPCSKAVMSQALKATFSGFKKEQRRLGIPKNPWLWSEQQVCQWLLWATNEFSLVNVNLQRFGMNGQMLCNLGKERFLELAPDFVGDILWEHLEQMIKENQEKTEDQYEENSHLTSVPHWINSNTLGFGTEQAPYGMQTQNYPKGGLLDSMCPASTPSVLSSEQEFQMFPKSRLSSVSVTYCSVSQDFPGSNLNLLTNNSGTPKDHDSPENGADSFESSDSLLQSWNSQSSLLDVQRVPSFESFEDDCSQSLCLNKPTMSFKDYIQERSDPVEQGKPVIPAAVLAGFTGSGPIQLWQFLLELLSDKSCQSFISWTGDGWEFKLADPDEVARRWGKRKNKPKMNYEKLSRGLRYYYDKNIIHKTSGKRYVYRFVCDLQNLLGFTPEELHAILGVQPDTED
Procedure, shortened: as §1

[8] = target: T7, SPDEF (Homo sapiens, UniProt O95238 1-335)
T7 sequence: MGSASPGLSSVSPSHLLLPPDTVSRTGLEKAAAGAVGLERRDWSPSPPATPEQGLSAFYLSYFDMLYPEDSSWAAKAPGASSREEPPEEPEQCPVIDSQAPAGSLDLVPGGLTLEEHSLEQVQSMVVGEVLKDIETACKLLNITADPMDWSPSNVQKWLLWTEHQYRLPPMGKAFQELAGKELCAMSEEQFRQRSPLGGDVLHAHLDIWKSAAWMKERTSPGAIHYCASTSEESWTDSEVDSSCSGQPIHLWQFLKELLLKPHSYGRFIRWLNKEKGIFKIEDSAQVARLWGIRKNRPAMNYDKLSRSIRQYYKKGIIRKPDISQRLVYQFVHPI
Procedure, shortened: as §1

[9] = target: T8, ETV7 (Homo sapiens, UniProt Q9Y603 1-341)
T8 sequence: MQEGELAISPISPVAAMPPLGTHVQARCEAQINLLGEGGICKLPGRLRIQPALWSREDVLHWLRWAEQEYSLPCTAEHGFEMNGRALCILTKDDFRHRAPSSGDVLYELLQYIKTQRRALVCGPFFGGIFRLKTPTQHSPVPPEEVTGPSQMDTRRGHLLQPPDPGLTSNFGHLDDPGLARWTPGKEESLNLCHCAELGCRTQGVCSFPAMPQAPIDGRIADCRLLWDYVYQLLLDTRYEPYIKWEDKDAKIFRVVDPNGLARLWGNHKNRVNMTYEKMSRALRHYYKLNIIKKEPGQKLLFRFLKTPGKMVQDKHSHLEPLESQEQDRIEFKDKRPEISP
Procedure, shortened: as §1

[10] = target: T9, ETV3 (Homo sapiens, UniProt P41162-2 1-143)
T9 sequence: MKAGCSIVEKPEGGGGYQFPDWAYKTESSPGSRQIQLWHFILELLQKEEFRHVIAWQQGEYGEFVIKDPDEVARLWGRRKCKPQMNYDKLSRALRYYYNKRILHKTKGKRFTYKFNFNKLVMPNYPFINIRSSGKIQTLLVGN
Procedure, shortened: as §1

ETV1, sequence (P50549 whole entry): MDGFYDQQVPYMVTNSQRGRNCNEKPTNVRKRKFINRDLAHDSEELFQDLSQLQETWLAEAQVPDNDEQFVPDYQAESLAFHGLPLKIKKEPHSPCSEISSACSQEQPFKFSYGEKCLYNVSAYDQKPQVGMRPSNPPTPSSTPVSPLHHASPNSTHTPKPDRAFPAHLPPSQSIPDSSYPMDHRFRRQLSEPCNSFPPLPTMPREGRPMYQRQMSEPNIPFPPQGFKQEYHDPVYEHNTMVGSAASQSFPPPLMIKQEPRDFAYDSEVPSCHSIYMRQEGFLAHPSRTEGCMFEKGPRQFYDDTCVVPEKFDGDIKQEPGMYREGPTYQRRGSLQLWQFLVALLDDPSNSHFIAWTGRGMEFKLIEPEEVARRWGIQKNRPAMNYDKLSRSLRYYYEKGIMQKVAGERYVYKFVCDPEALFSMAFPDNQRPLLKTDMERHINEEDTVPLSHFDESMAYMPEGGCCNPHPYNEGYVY

CGATGC
binding signal [1]: 1.07 fold enrichment (6-mer frequency, TF over GST control)
binding signal [2]: 1.15 fold enrichment (6-mer frequency, TF over GST control)
binding signal [3]: 1.2 fold enrichment (6-mer frequency, TF over GST control)
binding signal [4]: 1.03 fold enrichment (6-mer frequency, TF over GST control)
binding signal [5]: 1.07 fold enrichment (6-mer frequency, TF over GST control)
binding signal [6]: 1.18 fold enrichment (6-mer frequency, TF over GST control)
binding signal [7]: 1.06 fold enrichment (6-mer frequency, TF over GST control)
binding signal [8]: 1.07 fold enrichment (6-mer frequency, TF over GST control)
binding signal [9]: 1.04 fold enrichment (6-mer frequency, TF over GST control)
binding signal [10]: 1.17 fold enrichment (6-mer frequency, TF over GST control)

Source: paper PMC7862700, “An all-to-all approach to the identification of sequence-specific readers for epigenetic DNA modifications on cytosine”
